# High-throughput results (PubChem BioAssay)
# Choline anaer gr: choline-fed anaerobic bacterial growth inhibition | Gram-negative bacterium anaerobic choline minimal medium, absorbance growth; active compounds read low | calls only | 55,000 compounds, 0.2% hits | AID 1963822; call rule not given here
# Calls only; – = inactive; + = active, no number; ! = not confirmed by another sample. The full list was thinned out, with hits kept by preference.
SMILES,Choline anaer gr
COc1ccccc1N1CCN(C(=O)CSc2nc(-c3ccc(F)cc3)cc(C(F)(F)F)n2)CC1,–
CN1CCc2c(sc(NC(=O)CN3C(=O)c4ccccc4C3=O)c2-c2nc3ccccc3s2)C1,–
O=C(NCCCc1ccccc1)C1CCCN(c2ncnc3c2oc2ccccc23)C1 (stereo not drawn),–
O=C(Nc1cnn(-c2ncc(N3CCCC3)cn2)c1)C1CCC1,+
CCCCNC(=O)CSc1nc(-c2ccc(C(C)C)cc2)no1,+
CCCCC/C=C\C/C=C\C/C=C\C/C=C\CCCCCC(=O)O,–
Cc1ccc(S(=O)(=O)NCc2nnc(C(=O)Nc3ccc(F)cc3)s2)cc1,–
CC1CCCN(S(=O)(=O)c2ccc(-c3nc(C#N)c(NCCN4CCOCC4)o3)cc2)C1 (stereo not drawn),–
CCCCN(C)C(=O)c1ccc(Nc2ccnc(-c3cccc(C)c3)n2)cc1,–
O=C(c1ccccc1)N1CCN(Cc2cc(=O)n3nc(-c4ccccc4Cl)sc3n2)CC1,–
Cc1nc2sccn2c(=O)c1NC(=O)Cc1ccc(Cl)cc1,–
O=C(Nc1cnn(-c2ncc(N3CCCC3)cn2)c1)NC1CCCC1,–
CCCN1CCN(c2ccc(NC(=O)c3ccccc3Cl)c(C(=O)O)c2)CC1,–
Cc1noc2nc[nH]c(=O)c12,+
CCN1CCN(C(=O)[C@@H]2CCCN2C(C)=O)CC1,–
O=C1C(=O)N(C2CCN(C(=O)C3CCCCC3)CC2)CCN1Cc1cccc(F)c1,–
Cc1cccc(-c2nnc(SCc3cc(=O)n4c(C)csc4n3)o2)c1,–
CCCCN(CC)CCN1C(=O)c2cc3occc3n2CC1(C)C(=O)NC1CCC(C)CC1 (stereo not drawn),–
Cc1[nH]nc2c1C(c1ccccc1OC(C)C)CC(=O)N2 (stereo not drawn),–
CC(C)(C)c1csc(-c2csc(S(=O)(=O)Nc3ccc(Cl)cc3F)c2)n1,+
CS(=O)(=O)Nc1ccc(-c2noc(/C=C/c3ccccc3)n2)cc1,–
CCCCC/C=C\C/C=C\CC1OC1C/C=C\CCCC(=O)O (stereo not drawn),–
Cn1c(=O)c(-c2noc(C(=O)NC3CCCC3)n2)nn(-c2ccc(F)cc2)c1=O,–
CCOc1ccc(NC(=O)C(CC)Sc2nc3ncccc3[nH]2)cc1 (stereo not drawn),+
CCCOc1ccc(CN2CCCC2c2c(C)noc2CC)cc1OC (stereo not drawn),–
SMILES,Choline anaer gr
O=C(NCc1ccnc(N2CCSCC2)c1)Nc1cc(F)ccc1F,–
COC(=O)c1ccc2c(=O)n(-c3cc(C)cc(C)c3)c(N3CCN(Cc4ccccc4)CC3)nc2c1,–
CC/C=C\C/C=C\C/C=C\CCCCCCCC(=O)O,–
COc1ccccc1NC(=O)Nc1ccc(Nc2cc(N3CCCC3)nc(C)n2)cc1,–
CCOC(=O)c1nc(Nc2cccc(OC)c2)c2c(C)c(C)n(-c3ccccc3)c2n1,–
O=S(=O)(NC1CCCCC1)c1ccc(-c2nnc(C3CCC3)o2)o1,–
OC[C@H]1O[C@H](O[C@H]2[C@H](O)[C@@H](O)[C@H](O)O[C@@H]2CO)[C@H](O)[C@@H](O)[C@@H]1O,–
CC(C)c1nnc(-c2ccc(S(=O)(=O)NC3CCCC3)o2)o1,+
CCCCC/C=C\C/C=C\C/C=C\C/C=C\CCCC(=O)O,–
Cc1c(CCNC(=O)c2ccc3c(c2)OCO3)sc2nc(-c3ccc(Cl)cc3)nn12,–
Cc1[nH]c(C)c(S(=O)(=O)N2CCC(C(=O)N3CCc4ccccc43)CC2)c1C(=O)N1CCCCC1,–
CC(C)c1nnc(-c2ccc(S(=O)(=O)N3CCCCC3)o2)o1,–
Cc1oc2ncnc(N3CCCCC3)c2c1C(=O)Nc1cccc(Cl)c1,–
CCCCCCC/C=C\CCCCCCCCC(=O)O,–
Cc1nn(-c2cc(N3CCCC3)ncn2)c(C)c1CCC(=O)NCc1ccccc1Cl,–
CCn1c(CN(c2ccc(F)cc2)S(C)(=O)=O)nnc1SCC(=O)c1ccccc1,–
CCc1ccc(NC(=O)CSc2nc(-c3ccc(C(C)C)cc3)no2)cc1,–
O=C(CSc1nnc(-c2cccnc2)o1)Nc1ccc2c(c1)OCO2,+
CCN(CC)CCNC(=O)CC1CCN(S(=O)(=O)c2cccs2)CC1,–
CC/C=C\C/C=C\C/C=C\CCCCCCCCCC(=O)O,+
NC[C@@H]1O[C@H](C23CC4CC(CC(C4)C2)C3)Cc2c1ccc(O)c2O,+!
